hgDAF12 agonist: hgDAF-12 agonism, primary luciferase screen; HEK293 GAL4-hgDAF12 UAS-luciferase reporter, agonist luminescence; normalized to butyrate control; activation, % at 6.8 µM; hit rate 1.8% among 370,000;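 active means activation above a cutoff set at the mean of all screened compounds plus 3 SD, cut at about 10% in these data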;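 further: 0% = DMSO wells and 100% = sodium butyrate wells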
ssDAF-12 act: S. stercoralis DAF-12 activation, primary screen; HEK293 ssDAF-12/GRIP1 lit1-tk-luc reporter, luminescence; % of 3 µM dafachronic acid response; activation, % at 6.8 µM; hit rate 1% among 370,000;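 active means activation above the mean over all tested compounds plus 3 SD, cut at about 0.9% in these data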;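 further: 0% = DMSO-only wells and 100% = 3 µM delta7-dafachronic acid wells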
Rev-erbA mod: Rev-erb alpha (human) modulation. Rev-erbα–FITC-DNA binding, fluorescence polarization, 90 min. activity, % at 10 µM. P20393. hit rate 0.79% among 370,000;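 active means activity above about 14%, limit read from the data; passing the limit was not always enough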;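 further: 0% = DMSO wells with 35 nM protein and 100% = DMSO wells with 750 nM protein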
DAX1 inh-1: inhibits human nuclear receptor DAX1 | P51843 | HEK293 Gal4-DAX1 luciferase reporter, luminescence | inhibition, % at 6.75 µM | hit rate 0.99% among 340,000 | AID 504766;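 active means inhibition above the mean over all tested compounds plus 3 SD, cut at about 4.2% in these data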;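 further: 0% = DAX1-transfected cells with DMSO and 100% = empty-vector control cells with DMSO; inhibition shows as a rise in luminescence from relieved DAX1 repression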
Target sequence (P51843 207-470 limits assumed): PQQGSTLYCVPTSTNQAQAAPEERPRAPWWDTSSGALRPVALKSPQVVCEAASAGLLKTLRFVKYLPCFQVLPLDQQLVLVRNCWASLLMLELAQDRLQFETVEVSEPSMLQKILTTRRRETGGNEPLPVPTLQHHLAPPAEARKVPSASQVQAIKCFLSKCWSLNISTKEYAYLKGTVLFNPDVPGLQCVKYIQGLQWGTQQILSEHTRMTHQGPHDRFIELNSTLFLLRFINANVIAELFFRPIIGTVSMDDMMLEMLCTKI
DAX1 inh-2: DAX1 (NR0B1) inhibition, primary screen; HEK293T StAR-luciferase reporter, SF-1/DAX-1 repression relief; inhibition, % at 6.8 µM; hit rate 1.1% among 370,000; AID 652010;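 active means inhibition above the mean over all tested compounds plus 3 SD, cut at about 3.6% in these data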;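 further: 0% = DAX-1 cells with DMSO and 100% = cells lacking DAX-1 with DMSO; higher inhibition means more luminescence from relief of DAX-1 repression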
hcDAF12 agonist: H. contortus DAF-12 activation, primary screen | HEK293 hcDAF-12 lit1-tk-luc reporter, luminescence; 0% DMSO, 100% Δ7-dafachronic acid | activation, % at 6.8 µM | hit rate 1.4% among 370,000;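 active means activation above the mean of all tested compounds plus 3 SD, cut at about 5.5% in these data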;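 further: 100% = response to 3 µM Δ7-dafachronic acid high control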
* = called active by the depositor; . = no result given. Compounds with a hit are over-represented: about 4.8% of the library has one in this group of screens.

SMILES | hgDAF12 agonist | ssDAF-12 act | Rev-erbA mod | DAX1 inh-1 | DAX1 inh-2 | hcDAF12 agonist
Fc1ccc(-c2csc(/C=C/c3ccc4c(c3)OCO4)n2)cc1 | 8.8 | 1.1* | -3.1 | 1.1 | 0.2 | 3.3
N/C(=N\OC(=O)CCC1CCCC1)c1ccccc1 | -1.0 | -0.7 | -2.9 | -0.7 | 0.0 | -1.1
O=c1c2ccccc2ncn1-c1ccc([N+](=O)[O-])cc1Cl | -1.7 | -1.4 | 0.2 | 5.0* | -0.4 | -2.5
COc1ccc(CCNC(=O)c2cnc(C)cn2)cc1 | 1.4 | -1.0 | -1.4 | 0.4 | -0.6 | 3.0
O=C(NNC(=S)Nc1ccc(Br)cc1)c1cccnc1 | -0.8 | -0.9 | -3.4 | 0.5 | 0.7 | -0.1
O=C(N/N=C/c1ccc[nH]1)c1c[nH]c2ccccc12 | -0.7 | -0.3 | 1.1 | 0.9 | 1.5 | 0.2
Cc1n[nH]c(C)c1S(=O)(=O)N1CCCC(C(=O)N2CCc3ccccc32)C1 (stereo not given) | -0.2 | 1.9* | -1.2 | -1.1 | -0.2 | 1.5
CCn1ccc(C(=O)Nc2ccccc2SC)n1 | 11.3* | -0.9 | 1.4 | 0.0 | 0.9 | 1.3
C#CCN1C(=O)[C@]2(OCCC=C[C@H]2C)c2cc(OC)ccc21 | 4.8 | 0.1 | -1.3 | . | -0.5 | -3.0
CC(=O)Nc1ccc(S(=O)(=O)Nc2onc(C)c2C)cc1 | . | . | -1.7 | . | . | .
CCn1c2ccccc2c2cc(NC(=O)COC(=O)c3ccc(F)cc3Cl)ccc21 | 2.5 | -1.1 | -1.6 | . | 0.9 | -1.7
COc1ccccc1-c1nc(NC(C)=O)n[nH]1 | 1.4 | 1.8* | -0.2 | . | -0.2 | 3.9
CN1C2=C(C(=O)CC(C)(C)C2)C(c2cccs2)C2=C1CC(C)(C)CC2=O | -0.3 | -0.9 | -0.2 | 5.3* | -0.5 | -1.6
N#CCC[C@H]1CC[C@]2(CCCN(Cc3ccc(Br)cc3)C2)O1 | -2.6 | -0.8 | -0.5 | . | -0.5 | 1.2
Cc1cccc(C(=O)NC2CCN(S(=O)(=O)c3ccccc3F)CC2)c1 | -2.1 | -1.6 | -5.2 | 4.3* | -0.4 | -3.2
CCOC(=O)C1=CCN(S(=O)(=O)c2ccc(Cl)cc2)C1c1cccc(F)c1 (stereo not given) | -1.4 | -1.7 | -6.8 | . | -1.2 | 0.1
CCc1ccc(Nc2ncnc3nc[nH]c23)cc1 | 11.8* | -0.4 | -2.5 | 5.3* | 3.1 | 3.9
CCCCN1CN2Cc3cc(F)ccc3C2CS1(=O)=O (stereo not given) | 2.1 | -0.2 | 0.4 | . | 0.2 | -0.9
COc1ccc(C(=O)N2C(=S)NC(=O)/C2=C\c2ccc(C)cc2)cc1 | 12.0* | -0.7 | -4.2 | 0.9 | 1.6 | 2.2
O=C(Cn1nnc(-c2ccc(N3CCOCC3)cc2)n1)c1ccc(F)cc1 | 2.2 | -0.9 | -4.1 | . | 0.0 | -1.5
Cc1cccc(-c2cccc3c4c([nH]c23)[C@@H]2C[C@H](N(C)C(=O)C3CCCCC3)[C@H]([C@H](C)O)CN2CC4)c1 | -2.6 | -1.4 | -3.0 | . | 0.2 | 1.6
c1cnc(Sc2ccc3nnnn3n2)nc1 | 1.7 | 1.3* | -0.8 | 1.0 | -0.5 | -0.7
O=C(CC1CCCC1)N[C@H](C(=O)N1CCC[C@H]1C(=O)NC1CCCC1)c1ccccc1 | -1.3 | -1.5 | 3.0 | . | -0.1 | -2.0
CCOC(=O)c1ccc(N/C=C/C(=O)c2ccccc2)cc1 | 12.0* | -0.8 | 1.3 | 2.2 | 1.1 | 0.7
O=C(O)C1CCCCC1C(=O)NCc1cn2ccccc2n1 (stereo not given) | 1.0 | -1.4 | -1.2 | 0.2 | 0.5 | -0.5
SMILES | hgDAF12 agonist | ssDAF-12 act | Rev-erbA mod | DAX1 inh-1 | DAX1 inh-2 | hcDAF12 agonist
O=C(Nc1ccccc1Cl)O[C@@H]1CC[C@@]23CCCN2C(=O)CCC[C@H]3C1 | -1.7 | -2.2 | 2.8 | . | . | -1.0
CC(C)[C@H](NS(=O)(=O)c1ccc(F)cc1F)C(=O)N1CCC[C@H]1C(=O)NCCc1ccccc1Cl | -1.6 | -1.7 | 0.6 | . | 0.7 | 2.2
CCCCN1CCN(C(=O)c2ccc(CNC(=O)c3cccc(Br)c3)cc2)CC1 | -3.1 | -1.0 | -2.4 | . | -0.7 | -1.7
CN(C)/C=N/c1cnc(C(=O)c2ccc(Cl)cc2)n1C | 12.3* | 0.2 | -2.4 | 3.0 | 2.9 | 6.4*
CCOc1ccccc1/C=N/Nc1ccc(Cl)nn1 | -0.8 | 1.0* | 1.0 | 0.6 | -0.2 | 0.4
COc1ccc(C(=O)Nc2ccc3[nH]ccc3c2)cc1 | 15.6* | 2.5* | -7.8 | -7.2 | 2.6 | 9.5*
COc1ccc(NC(=O)CSc2nnc(-c3n[nH]c4c3CCC4)n2N)cc1OC | 3.5 | -1.5 | -4.2 | . | -1.4 | -0.9
CC1(C)Cc2c(sc3nc(-c4cccs4)n(N)c(=O)c23)CO1 | 3.2 | -1.7 | 0.0 | -1.2 | -1.7 | 0.2
O=C(/C=C/c1ccc(Cl)cc1)NC1CC2CCC1C2 (stereo not given) | 11.4* | -1.0 | 4.1 | -0.1 | 0.8 | -1.1
O=C(N/N=C/c1c[nH]c2ccccc12)c1cccc(Cl)c1 | 6.2 | 1.4* | -1.3 | 2.4 | -0.1 | 4.7
CCC(=O)Oc1ccc2oc(=O)cc(C)c2c1 | 5.8 | -1.1 | 1.7 | -0.4 | -0.2 | 0.6
Clc1ccc(-c2cc(-c3ccccc3)on2)cc1 | 8.2 | -0.3 | 2.7 | 0.4 | 0.6 | 2.0
Cc1cc(-c2ccc(C(C)C)c(S(=O)(=O)N3CCN(c4ccccc4)CC3)c2)on1 | 1.0 | -1.5 | -0.2 | -3.1 | -4.9 | -0.5
Cc1ccn2c(NCc3ccccc3)c(-c3cccs3)nc2c1 | 10.8* | -1.0 | 1.0 | 0.5 | 0.4 | 3.4
N/C(=N\OC(=O)c1ccc(F)cc1)c1nonc1N | 4.0 | -0.5 | -3.4 | -0.2 | 0.9 | -0.4
CCOC(=O)Cc1csc(-n2sc3ccccc3c2=O)n1 | 1.3 | 0.2 | -3.0 | 1.8 | 0.2 | 6.3*
O=c1[nH]c(=O)n(C2OC(CO)C(O)C(O)C2O)cc1F (stereo not given) | -0.4 | -0.9 | -6.3 | . | -0.6 | 3.4
CCOC(=O)/C(C#N)=C\c1ccc(CC)s1 | 2.1 | -1.0 | 6.2 | 0.3 | 0.3 | -1.5
O=C(Nc1ccc2c(c1)OCO2)c1cc(C2CCCN(C(=O)CCc3ccccc3)C2)on1 (stereo not given) | 2.7 | -1.7 | 3.0 | . | 1.5 | 0.0
O=C1CSC(=Nc2ccc(Cl)cc2)N1Cc1ccco1 | -1.8 | -1.4 | 3.0 | -2.1 | -0.2 | 1.1
O=C(O)CN1C(=O)/C(=C2\SC(=S)N(C(Cc3ccccc3)C(=O)O)C2=O)c2ccccc21 (stereo not given) | 1.3 | 1.2* | 4.0 | 0.4 | 0.2 | 6.4*
CCc1nc(N2CCN(C(=O)CCl)CC2)c2c3c(sc2n1)CC(C)CC3 (stereo not given) | 0.5 | -0.6 | -2.1 | 4.4* | -0.5 | -0.5
COc1ccccc1C(=O)N/N=C(\C)c1ccc(NC(=O)Cc2ccccc2)cc1 | 7.3 | -0.2 | -15.6 | 1.0 | 1.6 | 5.2
